Screening data deposited in PubChem by National Center for Advancing Translational Sciences (NCATS).
Sampled rows, rich in hits. Any-hit rate of the full collection: about 12%.
G9a block: G9a (human) methyltransferase inhibition. G9a H3K9 monomethylation, AlphaScreen, 2 h. Q96KQ7. Potency, µM (top dose mostly 102 µM), inactives show at the highest dose activity, negative = inhibition, actives largely listed as inhibitors. hit rate 8.8% among 350,000; also: potency is read from the fitted curve at half-maximal effect; % is scaled to controls: 0 for no effect and ±100 for the full control effect; nearly all actives have a fitted effect of over 75% in size
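Using a bead-based AlphaScreen, monomethylated H3K9 product from 2 h room-temperature reactions (G9a 20 nM, peptide 500 nM, SAM 20 uM) was detected with 0.5 ug/mL rabbit anti-H3K9me1 antibody.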
PLK1 PBD inh: inhibitors of human PLK1 polo-box domain binding; AID 720504; Potency, µM, without a hit: max response, negative = inhibition, most hits filed as inhibitors; Plk1 PBD binding of FITC phosphopeptide, fluorescence polarization; hit rate 2.8% among 360,000; P53350; also: potency is read from the fitted curve at half-maximal effect; series mostly up to about 57 µM; % is scaled to controls: 0 for no effect and ±100 for the full control effect; nearly all actives have a fitted effect of over 65% in size
PI5P4K alpha inh: inhibitors of human PI5P4K alpha; P48426; PI5P4Kalpha enzyme, ADP-Glo luminescence, 60 min; hits give low values; AID 652105; hit rate 1.2% among 330,000; max response, %; active = max response of -50% or lower; inconclusive = between -30% and -50%; inactive = -30% or higher; also: value at the top dose of about 77 µM; % is scaled to controls: 0 for no effect and ±100 for the full control effect
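Luminescence from ADP-Glo served as readout of PI5P4Kalpha activity in a qHTS format. Reaction: enzyme, substrate, compound, ATP at 5 microM final, 60 min at RT.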
JMJD2A Tudor inh: inhibitors of human JMJD2A Tudor domain; O75164; AlphaScreen JMJD2A-Tudor / H3K4me3 peptide binding; Potency, µM (doses to about 114 µM), for the others: at the highest dose activity change, negative = inhibition, hits mostly inhibitors; hit rate 4.4% among 390,000; AID 504339; also: potency is read from the fitted curve at half-maximal effect; % is scaled to controls: 0 for no effect and ±100 for the full control effect; nearly all actives have a fitted effect of over 50% in size
HP1b binding inh: inhibitors of HP1-beta chromodomain binding to methylated histone tails. AlphaScreen HP1-beta / biotin-H3K9me3 peptide binding. hit rate 0.56% among 390,000. P83916. AID 540317. Potency, µM (highest dose often 114 µM), for the others: at the top dose activity change, negative = inhibition, actives largely listed as inhibitors; also: potency is read from the fitted curve at half-maximal effect; nearly all actives have a fitted effect of over 70% in size
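HP1-beta protein (50 nM final) preincubated 30 min at room temperature with biotinylated H3(1-18)K9me3 peptide (50 nM) in PBS pH 7.4, 0.01% Tween-20, then compound added for 30 min. AlphaScreen streptavidin donor/nickel chelate acceptor beads (10 ug/mL final), 30 min dark, luminescence read.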
BAZ2B inh: BAZ2B (human) inhibition; AlphaScreen BAZ2B-H3K14Ac peptide displacement; Potency, µM (doses to about 114 µM), for inactives: top-dose activity change, negative = inhibition, hits mostly inhibitors; hit rate 4.4% among 360,000; AID 504333; also: potency is read from the fitted curve at half-maximal effect; % is scaled to controls: 0 for no effect and ±100 for the full control effect; nearly all actives have a fitted effect of over 60% in size
Target sequence (Q9UIF8 whole entry, looked up): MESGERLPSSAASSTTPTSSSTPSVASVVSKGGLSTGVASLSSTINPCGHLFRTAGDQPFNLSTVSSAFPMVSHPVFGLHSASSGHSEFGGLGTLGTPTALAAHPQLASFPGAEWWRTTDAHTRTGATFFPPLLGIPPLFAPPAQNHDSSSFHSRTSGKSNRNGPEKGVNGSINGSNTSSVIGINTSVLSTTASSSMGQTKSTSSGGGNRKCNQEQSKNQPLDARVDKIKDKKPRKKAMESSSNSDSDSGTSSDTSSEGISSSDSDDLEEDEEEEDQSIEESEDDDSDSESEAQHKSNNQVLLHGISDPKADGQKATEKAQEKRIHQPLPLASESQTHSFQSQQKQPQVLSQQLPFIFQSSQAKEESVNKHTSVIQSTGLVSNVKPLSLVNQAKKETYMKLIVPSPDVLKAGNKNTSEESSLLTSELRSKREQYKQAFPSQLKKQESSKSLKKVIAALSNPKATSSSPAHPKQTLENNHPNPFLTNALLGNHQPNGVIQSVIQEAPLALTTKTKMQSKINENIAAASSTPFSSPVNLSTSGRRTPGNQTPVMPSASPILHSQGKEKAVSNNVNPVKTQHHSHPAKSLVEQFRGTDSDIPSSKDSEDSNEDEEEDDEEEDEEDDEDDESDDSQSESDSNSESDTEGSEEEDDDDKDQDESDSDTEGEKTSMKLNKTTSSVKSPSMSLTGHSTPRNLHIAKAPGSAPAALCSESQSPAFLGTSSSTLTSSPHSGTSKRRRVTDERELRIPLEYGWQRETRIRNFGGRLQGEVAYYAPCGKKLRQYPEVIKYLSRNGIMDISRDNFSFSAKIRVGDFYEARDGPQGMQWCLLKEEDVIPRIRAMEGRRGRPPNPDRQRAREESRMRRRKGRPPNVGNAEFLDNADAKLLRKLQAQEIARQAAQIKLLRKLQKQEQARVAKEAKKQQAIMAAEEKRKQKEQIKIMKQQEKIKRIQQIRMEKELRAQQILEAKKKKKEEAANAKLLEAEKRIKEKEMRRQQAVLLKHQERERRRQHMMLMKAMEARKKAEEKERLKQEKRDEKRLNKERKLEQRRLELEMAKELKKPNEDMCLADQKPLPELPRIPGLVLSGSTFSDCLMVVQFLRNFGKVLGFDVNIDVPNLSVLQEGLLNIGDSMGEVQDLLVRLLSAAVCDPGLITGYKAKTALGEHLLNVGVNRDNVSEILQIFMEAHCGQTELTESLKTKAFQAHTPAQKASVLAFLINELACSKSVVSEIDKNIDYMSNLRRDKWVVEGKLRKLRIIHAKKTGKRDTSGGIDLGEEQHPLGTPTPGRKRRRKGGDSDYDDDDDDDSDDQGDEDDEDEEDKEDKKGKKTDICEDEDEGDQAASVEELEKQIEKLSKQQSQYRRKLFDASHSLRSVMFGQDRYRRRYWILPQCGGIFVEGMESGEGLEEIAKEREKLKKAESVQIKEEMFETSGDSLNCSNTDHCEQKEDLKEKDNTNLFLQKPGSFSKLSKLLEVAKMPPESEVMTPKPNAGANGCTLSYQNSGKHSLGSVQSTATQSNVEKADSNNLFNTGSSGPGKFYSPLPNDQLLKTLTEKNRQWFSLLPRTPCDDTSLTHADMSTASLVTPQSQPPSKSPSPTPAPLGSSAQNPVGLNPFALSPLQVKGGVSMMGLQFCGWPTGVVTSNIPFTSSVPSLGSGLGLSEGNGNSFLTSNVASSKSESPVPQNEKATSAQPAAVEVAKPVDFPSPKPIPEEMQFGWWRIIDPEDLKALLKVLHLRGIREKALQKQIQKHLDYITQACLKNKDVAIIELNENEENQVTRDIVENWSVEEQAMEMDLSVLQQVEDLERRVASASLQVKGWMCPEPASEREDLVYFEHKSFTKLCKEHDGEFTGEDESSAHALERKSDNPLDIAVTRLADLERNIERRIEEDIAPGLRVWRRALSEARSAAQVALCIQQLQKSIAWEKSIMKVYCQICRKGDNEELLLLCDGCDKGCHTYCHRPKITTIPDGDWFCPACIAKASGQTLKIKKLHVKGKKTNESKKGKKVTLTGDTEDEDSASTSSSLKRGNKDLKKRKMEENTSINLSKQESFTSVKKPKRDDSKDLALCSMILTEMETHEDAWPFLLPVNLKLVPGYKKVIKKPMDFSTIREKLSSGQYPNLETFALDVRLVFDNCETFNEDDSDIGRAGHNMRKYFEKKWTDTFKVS
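In this displacement format the biotinylated H3(5-23) peptide acetylated at Lys14 serves as ligand at 50 nM, with BAZ2B at 50 nM in PBS pH 7.4 containing 0.01% Tween-20. Donor and acceptor beads are 10 ug/mL final.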
* = called active by the depositor; ? = inconclusive; . = no result given; [ ] = dose if it differs, or a comment. Unless noted, calls follow the shape of the dose curve; as a rule, active = well fitted curve in the direction sought with a large enough effect; inconclusive = small, poorly fitted or top-dose-only effect, or another doubt; inactive = no such curve, though single readings can be large; an effect the other way counts as inactive or inconclusive.

SMILES	G9a block	PLK1 PBD inh	PI5P4K alpha inh	JMJD2A Tudor inh	HP1b binding inh	BAZ2B inh
CC(C)CC(=NNC(=O)c1ccncc1)c1cc(Cl)ccc1O	.	28.8%	-2.4	-2.1%	33.8%	.
O=C1COc2ccc(S(=O)(=O)CCC(=O)NC3CCCCC3)cc2N1	13.3%[0.0925 µM]	-10.9%	-1.4	-16.0%	60.4%	0.4%
COc1ccc(C(=O)NNC(=O)C(=O)Nc2ccc(C)cc2)cc1	-7.2%[59 µM]	3.6%	-2.8	-13.7%	30.9%	-1.3%
CCOC(=O)[C@]12CCCC=C1N(CCC1=CCCCC1)C(=O)[C@H](CC(=O)NCc1ccc(OC)c(OC)c1)C2	.	0.2%	-0.4	.	.	.
CN(C)c1oc(-c2ccccc2Cl)nc1C#N	?	-7.8%	7.8	-20.7%	-44.3%	?
O=C(O)C1CCC(CNCc2ccccc2Cl)CC1 (stereo not drawn)	-2.4%	-0.8%	7.1	-3.5%	44.3%	2.9%
COC(=O)C1=C(C(=O)OC)SC2(S1)C(C(=O)OC)=C(C(=O)OC)SC1=C2c2cc(C)ccc2NC1(C)C	?	3.36µM*	?	56.2µM*	-80.5%	?
Oc1ccc(/C=N/N2CCOCC2)c(O)c1O	3.98µM*	9.47µM*	-21.5	22.4µM*	-6.5%	.
Cc1ccc(Nc2nnc(SCC(=O)NC(Cc3c[nH]c4ccccc34)C(=O)O)s2)cc1 (stereo not drawn)	12.6µM*	-7.1%	-28.6	-23.2%	0.7%	50.1µM*
CCOC(=O)C1=C(O)c2ccccc2C(=O)/C1=C\c1ccc(CC)cc1	5.62µM*	2.99µM*	.	22.4µM*	-71.3%	20µM*
CN(C)c1ccc(/C=N/O)cc1	-50.8%	-1.0%	1.0	-14.9%	7.2%	-22.6%
CSc1ccccc1OCc1cc(C(=O)N2CCc3[nH]cnc3C2c2ccccn2)no1 (stereo not drawn)	?	-5.9%	-3.8	17.8µM*	?	56.2µM*
O=C(O)c1ccc(Cl)c(S(=O)(=O)Nc2ccc(S(=O)(=O)Nc3cccc(Cl)c3)cc2)c1	56.2µM*	-16.7%	6.8	-5.7%	-1.8%	-33.3%
Cn1cccc1/C=N/NC(=O)c1cc(-c2cccs2)nc2ccccc12	31.6µM*	-8.6%	3.4	?	?	22.4µM*
O=C(O)c1cc(S(=O)(=O)Nc2cccc3ccccc23)c(Cl)cc1Cl	56.2µM*	?	-11.6	79.4µM*	-12.5%	-38.3%
Cc1ccccc1-n1c(-c2ccoc2C)n[nH]c1=S	2.24µM*	-7.8%	-5.9	7.94µM*	5.0%	-0.2%
Cc1c(C(=O)N2CCCC(C)C2)sc2ncnc(N3CCCCC3C)c12 (stereo not drawn)	19.3%	0.3%	0.1	-17.4%	22.2%	0.2%
CC1CCc2c(sc(NC(=O)c3ccco3)c2C(=O)O)C1 (stereo not drawn)	-1.1%[12.7 µM]	-12.4%	-18.9	-16.1%	8.6%	21.2%
CCCC(C1=C(O)CC(C)(C)CC1=O)C1C(=O)CC(C)(C)CC1=O (stereo not drawn)	28.2µM*	?	-7.4	-2.2%	55.4%	-2.7%
CCOc1ccc(CN2CCNC(=O)C2CC(=O)N(C)CC2CCOCC2)cc1 (stereo not drawn)	?	-2.3%	3.4	-16.3%	52.2%	-6.1%
Cc1nnc(NC(=O)C2CC(=O)N(c3ccc4c(c3)OCCO4)C2)s1 (stereo not drawn)	15.8%[2.33 µM]	-11.3%	-1.3	-28.4%	19.0%	-3.4%
Cc1cc(Cl)c(OCCN2C(=O)NC(C)(C)C2=O)c(Br)c1	-0.7%	0.5%	4.5	9.5%	30.1%	0.8%
O=c1c2ccccc2nnn1CSc1nc2ccccc2c(=O)n1CCCO	-31.0%	-7.7%	0.1	-15.5%	41.1%	-13.6%
CCCCn1c(SCC(=O)Nc2nnc(C)s2)nnc1-c1ccoc1C	14.4%[59 µM]	0.9%	7.3	10.4%	12.1%	-0.3%
CCCC/C=C1/CCC(CN(C)C)C1=O (stereo not drawn)	.	11.9µM*	-0.3	-15.3%	23.2%	.
CCN(CC)S(=O)(=O)c1ccc(/C=C/C(=O)Nc2ccc(N3CCOCC3)cc2)cc1	44.7µM*	-13.0%	-5.5	?	-17.6%	?
Fc1ccccc1CN1CCN(c2ncccn2)CC1	22.4µM*	1.4%	1.8	6.31µM*	-31.0%	?
CCn1cnc2c(Nc3ccc(Cc4cccnc4)cc3)nc(C#N)nc21	.	.	.	-23.3%	.	.
COc1ccc(S(=O)(=O)NC(C)CCc2ccccc2)cc1 (stereo not drawn)	51.2%	5.32µM*	?	?	-12.4%	4.5%
